Laboratory results: PubChem BioAssay
Active and inactive are the calls of the source.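 How the source made its calls, unless noted: active means fluorescence slope after compound addition differing from the mean of all screened samples at 99.7% confidence, in either direction; inactive means the rest.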

How the values were obtained:
[1] = inhibitors of TNFa-induced NFkB p65 translocation, primary screen, imaging, HUVEC, MLSMR starter and 10KST1 sets (AID 438;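 active means inhibition above 20% together with a positive visual image hit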;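 further: compound added about 3h40 before a 20 min TNFalpha stimulation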;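 on inhibition: signal is the nuclear over cytoplasmic p65 intensity ratio per well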); details: HUVEC TNFa-induced p65 nuclear translocation; cell count: measured here: nuclei count (cytotoxicity indicator), at 2.08 µM; inhibition: at 2 µM, stronger effect = higher value, 0% TNFa-plus-vehicle, 100% no-TNFa wells
[2] = reduction of polyQ htt aggregates in cells – imaging, exon1htt(103Q)mCFP cells, high-content imaging, primary screen (AID 483;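 active means visual image review flags a hit and inhibition of aggregation exceeds 20%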;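 further: compound exposure lasted 3 days before fixation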;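 on nuclei count: percent of the per-plate median nuclei count of sample wells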); details: exon1htt(103Q)mCFP cell line, aggregate imaging, at 2 µM; inhibition of aggregation: stronger effect = higher value; nuclei count: measured here: cell count, toxicity
[3] = endothelial E-selectin expression blockers – imaging, HUVEC, immunofluorescence, MLSMR starter and 10KST1 sets, primary screen (AID 487;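 active means visually confirmed hit in the image check and inhibition above 20%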;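 on inhibition: signal is fraction of cell area covered by stained E-selectin grains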;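 on nuclei count: 100% = median nuclei count of all wells on the same plate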); details: HUVEC TNFalpha-induced E-selectin immunofluorescence imaging, at 2 µM; inhibition: stronger effect = higher value; nuclei count: measured here: cell number, toxicity
[4] = target: Voltage-gated potassium channel subunit beta-2 (Rattus norvegicus) (UniProt P62483); assay: inhibitors of rat Kvbeta2 reductase activity – biochemical, NADPH fluorescence, primary screen (AID 622;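 active means fluorescence slope higher than the sample average by over 3 SD, cut at about -0.22 in these data, passing the limit was not always enough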;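 further: slope of raw intensity against log time taken from 70 to 1610 s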); details: recombinant KvBeta, 4-cyanobenzaldehyde reduction, at 10 µM, stronger effect = higher value
[5] = target: Voltage-gated potassium channel subunit beta-2 (Rattus norvegicus) (UniProt P62483); assay: enhancers of rat Kvbeta2 NADPH turnover – biochemical, NADPH fluorescence, primary screen (AID 623;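 active means NADPH fluorescence slope more negative than the mean of all samples by about 3 SD, 99.7% confidence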;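 further: fluorescence intensity change per second fitted from 20 to 320 s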); details: Recombinant KvBeta, NADPH fluorescence decrease slope, 10 min; at 10 µM; stronger effect = lower value
[6] = target: Alpha-2C adrenergic receptor (Homo sapiens) (UniProt P18825); assay: compounds altering alpha2C-coupled GIRK flux – cell-based, HEK293 alpha2C/GIRK1/2, thallium flux, primary screen (AID 624); details: thallium flux BTC fluorescence, at 10 µM, actives lie on both sides;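 further: slope of fluorescence ratio to pre-addition baseline per second over 15 to 24 s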
[7] = blockers of RIG-like receptor reporter activation – cell-based, Sendai virus stimulus, luciferase, 10K MLSCN set, TLR/RLR signaling modifier project, primary screen (AID 602276;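 active means inhibition at or above 50% at 10 µM; inactive means inhibition below 50%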;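 further: firefly luciferase from ISG56 promoter only with Renilla not read in this screen; 0% = Sendai virus plus DMSO and 100% = medium plus DMSO without virus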); details: HEK293 RL24 IRF3 luciferase reporter, at 10 µM, stronger effect = higher value
[8] = TLR3 IRF3 reporter activation blockers – cell-based, poly I:C stimulus, luciferase, 10K MLSCN set, primary screen (AID 602277;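 active means inhibition of the reporter signal at or above 50%; inactive means inhibition below 50%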); details: HEK293-TLR3 RL24 IRF3 luciferase reporter, at 10 µM, stronger effect = higher value

Sequence of Alpha-2C adrenergic receptor (Homo sapiens) (P18825 whole entry, looked up): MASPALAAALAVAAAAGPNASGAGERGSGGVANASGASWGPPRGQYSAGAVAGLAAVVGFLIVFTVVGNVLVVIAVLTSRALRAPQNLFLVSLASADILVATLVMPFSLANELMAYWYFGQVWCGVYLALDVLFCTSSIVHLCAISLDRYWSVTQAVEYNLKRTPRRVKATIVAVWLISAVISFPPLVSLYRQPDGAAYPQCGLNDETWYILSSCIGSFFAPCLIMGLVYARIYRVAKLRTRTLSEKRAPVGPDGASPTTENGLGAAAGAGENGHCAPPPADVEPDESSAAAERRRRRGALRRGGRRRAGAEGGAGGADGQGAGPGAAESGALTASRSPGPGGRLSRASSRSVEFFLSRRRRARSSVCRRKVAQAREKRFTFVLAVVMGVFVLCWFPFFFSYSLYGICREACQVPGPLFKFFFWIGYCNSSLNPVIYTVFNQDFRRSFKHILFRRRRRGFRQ
Sequence of Voltage-gated potassium channel subunit beta-2 (Rattus norvegicus) (P62483 whole entry, looked up): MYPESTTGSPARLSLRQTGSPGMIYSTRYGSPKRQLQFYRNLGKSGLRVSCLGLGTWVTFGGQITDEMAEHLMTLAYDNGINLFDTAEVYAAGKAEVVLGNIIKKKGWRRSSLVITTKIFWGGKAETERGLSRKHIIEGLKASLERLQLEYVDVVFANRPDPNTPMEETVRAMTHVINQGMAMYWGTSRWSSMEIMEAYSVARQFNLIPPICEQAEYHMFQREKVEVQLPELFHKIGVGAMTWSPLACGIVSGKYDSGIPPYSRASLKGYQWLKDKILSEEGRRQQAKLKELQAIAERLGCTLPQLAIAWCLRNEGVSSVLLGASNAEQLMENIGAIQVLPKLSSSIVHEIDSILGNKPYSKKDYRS

| SMILES | cell count [1] | inhibition [1] | inhibition of aggregation [2] | nuclei count [2] | inhibition [3] | nuclei count [3] | fluorescence slope [4] | NADPH fluorescence slope [5] | slope [6] | inhibition [7] | inhibition [8] |
| --- | --- | --- | --- | --- | --- | --- | --- | --- | --- | --- | --- |
| Cn1nnnc1SCC(=O)Nc1ccccc1-c1ccccc1 | 484 | -8.7% (inactive) | 14.7% (inactive) | 87.9% | -80.2% (inactive) | 114% | -0.302 (inactive) | -1.3e-05 (inactive) | 0.00645 (inactive) | 6.85% (inactive) | -4.74% (inactive) |
| O=C(c1ccc2c(c1)OCO2)N1CCCN(C(=O)c2ccc3c(c2)OCO3)CC1 | 522 | 5% (inactive) | -1.1% (inactive) | 103% | -123% (inactive) | 106% | -0.417 (inactive) | -0.0001 (inactive) | 0.0056 (inactive) | 15.7% (inactive) | 28.5% (inactive) |
| CCOc1cc(C(=O)NCc2nnc(SCC(=O)OC)n2C)cc(OCC)c1OCC | 291 | 10% (inactive) | 17% (inactive) | 55.3% | 1.2% (inactive) | 101% | -0.337 (inactive) | -1.2e-05 (inactive) | 0.00327 (inactive) | 10.7% (inactive) | 16% (inactive) |
| COc1cc(OC)c(NC(=O)c2ccco2)cc1Cl | 363 | 2.2% (inactive) | 12.2% (inactive) | 110% | -1.1% (inactive) | 106% | -0.407 (inactive) | -4.6e-05 (inactive) | 0.00173 (inactive) | 21.8% (inactive) | 35% (inactive) |
| Cc1noc(C)c1S(=O)(=O)N1CCCC(C(=O)NCCc2ccc(Cl)cc2)C1 (centres undefined) | 402 | 7.3% (inactive) | -8.8% (inactive) | 107% | -78.1% (inactive) | 106% | -0.471 (inactive) | -0.000191 (inactive) | 0.00592 (inactive) | 11.6% (inactive) | 7.58% (inactive) |
| CC(=O)c1ccc(NC(=O)C2CCN(S(=O)(=O)c3cccc4cccnc34)CC2)cc1 | 591 | 8.3% (inactive) | -7.6% (inactive) | 102% | -11.2% (inactive) | 115% | -0.559 (inactive) | -1.3e-05 (inactive) | 0.0063 (inactive) | 14.2% (inactive) | 32.1% (inactive) |
| CCC(C)(C)n1nnnc1C(c1ccncc1)N1CCN(c2cccc(OC)c2)CC1 (centres undefined) | 410 | 1% (inactive) | -2.6% (inactive) | 95.6% | -31.9% (inactive) | 98.8% | -0.629 (inactive) | -2e-05 (inactive) | 0.00376 (inactive) | 23.4% (inactive) | 28.6% (inactive) |
| O=C(Cn1cc2c(n1)CCCC2)NCCc1ccccc1 | 792 | -3.7% (inactive) | 0.9% (inactive) | 106% | -47.8% (inactive) | 118% | -0.428 (inactive) | -2.6e-05 (inactive) | 0.00628 (inactive) | 5.6% (inactive) | 31.9% (inactive) |
| CC1(C)NC(=O)N(CCOc2cccc(Cl)c2Cl)C1=O | 411 | -1.1% (inactive) | 1.3% (inactive) | 98% | -35.1% (inactive) | 92.1% | -0.338 (inactive) | -6.5e-06 (inactive) | 0.00521 (inactive) | 16.8% (inactive) | 18.5% (inactive) |
| Cc1cc(C)cc(C(=O)N2CCC(C(N)=O)CC2)c1 | 706 | -3.5% (inactive) | -33.2% (inactive) | 109% | -54.3% (inactive) | 122% | -0.297 (inactive) | -4.1e-05 (inactive) | 0.00604 (inactive) | 13.6% (inactive) | 20.8% (inactive) |
| O=C(Cn1nnc(-c2ccccc2)n1)Nc1ccccc1N1CCOCC1 | 584 | 3% (inactive) | 5.4% (inactive) | 63.9% | -16% (inactive) | 107% | -0.602 (inactive) | 2.3e-05 (inactive) | 0.0042 (inactive) | 14.7% (inactive) | 14.8% (inactive) |
| CC(C)c1ncc(C(O)c2cccc3ccccc23)n1C (centres undefined) | 640 | -10.5% (inactive) | 11.4% (inactive) | 75.8% | -10.8% (inactive) | 123% | -0.494 (inactive) | -6.2e-05 (inactive) | 0.00406 (inactive) | -12.7% (inactive) | -7.56% (inactive) |
| O=C(COC(=O)C12CC3CC(CC(C3)C1)C2)NCc1ccco1 | 661 | 3.4% (inactive) | -6.5% (inactive) | 109% | -28.3% (inactive) | 113% | -0.561 (inactive) | 7.7e-06 (inactive) | 0.00593 (inactive) | 11.1% (inactive) | 31.8% (inactive) |
| Cc1ccc(-c2noc(CCC(=O)NCC3CCN(Cc4cccc(C)c4)CC3)n2)cc1 | 400 | 1.5% (inactive) | 7.8% (inactive) | 88.4% | 17% (inactive) | 89.5% | -0.401 (inactive) | -4.7e-05 (inactive) | 0.0033 (inactive) | 25.8% (inactive) | 28.9% (inactive) |
